Reference: PubChem BioAssay (NCATS)
Values without a mark were called inactive. Calls follow the shape of the dose curve; as a rule, active = well fitted inhibition curve with a large enough effect; inconclusive = small, poorly fitted or top-dose-only effect; inactive = no such curve, though single readings can be large or run the other way. Inconclusive results are not listed.

experiment: qHTS assay for measurement of the activity of small molecule inhibitors on Zika virus induced Caspase-3 activity in human iPSC derived neural progenitor cells (hNPCs) (AID 1224857); settings: hNPCs ZIKV-induced caspase-3/7, Caspase-Glo luminescence, 6 h; series mostly up to 45.7 µM; activity change, negative = inhibition: at the top concentration; also: % of control where 0% means no effect; nearly all actives have a fitted effect of over 65% in size
Summary of the method: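 Values are percent inhibition of virus-induced caspase-3/7 signal, scaled between uninfected cells and ZIKV-infected cells. Infection used 2 FFU/cell for 6 h after 1 h compound exposure.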

Compound | activity change, negative = inhibition
O=C(O)C1=CCCNC1 | -5.45%
CC(C)C[C@H](NC(=O)[C@H](O)[C@H](N)Cc1ccccc1)C(=O)O | -1.21%
Cc1nc2n(c(=O)c1CCN1CCC(c3noc4cc(F)ccc34)CC1)CCCC2O (stereo unspecified) | -12.6%
CC1CNCCN1S(=O)(=O)c1cccc2cnccc12 (stereo unspecified) | -14.9%
O=C(O)C1CCNCC1 | -1.58%
NCCCCN | 13.4%
NC1(C(=O)O)CC1 | 3.86%
CN1CC(O)C(O)C(O)C1CO (stereo unspecified) | 8.03%
CCCCCCCCCC(=O)NC(CN1CCOCC1)[C@H](O)c1ccccc1 (stereo partly specified) | 4.39%
CCCCCCN(CCCCCC)C(=O)Cc1c(-c2ccc(F)cc2)[nH]c2ccccc12 | -4.84%
O=c1[nH]c2cc(Cl)ccc2c(O)c1-c1ccc(Oc2ccccc2)cc1 | -9.91%
Cc1cccc(C(=O)NCN2CCN(c3ccccc3C#N)CC2)c1 | -1.65%
O=c1[nH]c2ccccc2c2ccccc12 | 4.41%
Cc1cc(Cn2cnc3c2C[C@@H](C(=O)O)N(C(=O)C(c2ccccc2)c2ccccc2)C3)ccc1N | -9.59%
NCCCNCCCCNCCCN | 8.38%
CC(C)[C@@H]1CC[C@@H](C)C[C@@H]1P(=O)(c1ccccc1)c1ccccc1 | -1.9%
CCN(CC)CCOC(=O)c1cc(Cl)c(N)cc1OC | 2.43%
[N-]=[N+]=Nc1ccc(C(=O)CSC[C@H](NC(=O)CC[C@H](N)C(=O)O)C(=O)NCC(=O)O)cc1 | -8.91%
Cc1ccccc1/C=C/C1=NCCN1 | 3.07%

Compound | activity change, negative = inhibition
NC(N)=NC(N)=Nc1ccccc1 | -2.19%
Cn1c(=O)c2c(nc(/C=C/c3cccc(Cl)c3)n2C)n(C)c1=O | -18.4%
Nc1ncnc2c1nc(Sc1ccc(Cl)cc1)n2[C@H]1OC2COP(=O)(O)O[C@@H]2C1O (stereo partly specified) | -14.1%
N[C@@H](Cc1ccc(O)c(I)c1)C(=O)O | -3.89%
CC(=O)NNC(=O)N1Cc2ccccc2Oc2ccc(Cl)cc21 | 0%
NCC(O)c1ccc(O)c(O)c1 (stereo unspecified) | 21.9%
c1ccc(C2CN3CCSC3=N2)cc1 (stereo unspecified) | -1.55%
Cc1cc2c(cc1Cl)N(C(=O)Nc1ccnc3ccccc13)CC2 | -3.32%
NCCNS(=O)(=O)c1cccc2c(Cl)cccc12 | -5.29%
NC(N)=N[C@@H](CCC(=O)O)C(=O)O | -3.16%
O=C(OCCN1CCOCC1)C1(c2ccccc2)CCCCC1 | -5.98%
CN(C)CCCc1cc(C(=O)Nc2ccc(-c3ccncc3)cc2)ccc1O | -3.7%
CC(=O)[C@H]1CCC2C3CC=C4C[C@@H](OS(=O)(=O)O)CC[C@]4(C)C3CC[C@@]21C (stereo partly specified) | 36.8%
N[C@H](C(=O)O)[C@H]1C[C@@H]1C(=O)O | -3.79%
Nc1ncnc2c1ncn2C1CCCO1 (stereo unspecified) | -4.42%
CNCCNS(=O)(=O)c1cccc2cnccc12 | 31.5%
CSC(N)=NCCC[C@H](N)C(=O)O | -2.25%
CC(C)NC[C@H](O)COc1ccc(CC(N)=O)cc1 | -6.05%
CSc1nc(N)c2ncn([C@@H]3O[C@H](COP(=O)(O)OP(=O)(O)O)C(O)[C@H]3O)c2n1 (stereo partly specified) | 14.5%

experiment: qHTS assay for measurement of the activity of small molecule inhibitors on Zika virus induced Caspase-3 activity in human astrocytoma cells (AID 1224859); settings: SNB-19 ZIKV-induced caspase-3/7, luminescence, 6 h; series mostly up to 45.7 µM; activity change, negative = inhibition: at the top concentration;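 also: plate controls were ZIKV-infected untreated cells for no effect and uninfected cells for full effect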
Summary of the method: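 Compound added 1 h pre-infection; ZIKV 2 FFU/cell on SNB-19 cells, 6 h, 37 C/5% CO2. Caspase-Glo 3/7 luminescence; values as % inhibition of ZIKV-induced caspase activity.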

Compound | activity change, negative = inhibition
O=C(O)C1=CCCNC1 | -8.68%
CC(C)C[C@H](NC(=O)[C@H](O)[C@H](N)Cc1ccccc1)C(=O)O | 0.984%
Cc1nc2n(c(=O)c1CCN1CCC(c3noc4cc(F)ccc34)CC1)CCCC2O (stereo unspecified) | -8.63%
CC1CNCCN1S(=O)(=O)c1cccc2cnccc12 (stereo unspecified) | 18.6%
O=C(O)C1CCNCC1 | -2.58%
NCCCCN | -7.85%
NC1(C(=O)O)CC1 | -3.78%
CN1CC(O)C(O)C(O)C1CO (stereo unspecified) | -4.49%
CCCCCCCCCC(=O)NC(CN1CCOCC1)[C@H](O)c1ccccc1 (stereo partly specified) | 8.72%
CCCCCCN(CCCCCC)C(=O)Cc1c(-c2ccc(F)cc2)[nH]c2ccccc12 | 2.24%
O=c1[nH]c2cc(Cl)ccc2c(O)c1-c1ccc(Oc2ccccc2)cc1 | 6.16%
Cc1cccc(C(=O)NCN2CCN(c3ccccc3C#N)CC2)c1 | 8.37%
O=c1[nH]c2ccccc2c2ccccc12 | 0.208%
Cc1cc(Cn2cnc3c2C[C@@H](C(=O)O)N(C(=O)C(c2ccccc2)c2ccccc2)C3)ccc1N | -15.3%
NCCCNCCCCNCCCN | -6.19%
CC(C)[C@@H]1CC[C@@H](C)C[C@@H]1P(=O)(c1ccccc1)c1ccccc1 | -9.13%
CCN(CC)CCOC(=O)c1cc(Cl)c(N)cc1OC | -7.59%
[N-]=[N+]=Nc1ccc(C(=O)CSC[C@H](NC(=O)CC[C@H](N)C(=O)O)C(=O)NCC(=O)O)cc1 | 10.5%
Cc1ccccc1/C=C/C1=NCCN1 | 0.434%

Compound | activity change, negative = inhibition
NC(N)=NC(N)=Nc1ccccc1 | 4.79%
Cn1c(=O)c2c(nc(/C=C/c3cccc(Cl)c3)n2C)n(C)c1=O | -3.8%
Nc1ncnc2c1nc(Sc1ccc(Cl)cc1)n2[C@H]1OC2COP(=O)(O)O[C@@H]2C1O (stereo partly specified) | 17.3%
N[C@@H](Cc1ccc(O)c(I)c1)C(=O)O | 0.154%
CC(=O)NNC(=O)N1Cc2ccccc2Oc2ccc(Cl)cc21 | -9.01%
NCC(O)c1ccc(O)c(O)c1 (stereo unspecified) | 0.659%
c1ccc(C2CN3CCSC3=N2)cc1 (stereo unspecified) | 12.4%
Cc1cc2c(cc1Cl)N(C(=O)Nc1ccnc3ccccc13)CC2 | 7.26%
NCCNS(=O)(=O)c1cccc2c(Cl)cccc12 | 0.427%
NC(N)=N[C@@H](CCC(=O)O)C(=O)O | -15.7%
O=C(OCCN1CCOCC1)C1(c2ccccc2)CCCCC1 | -3.28%
CN(C)CCCc1cc(C(=O)Nc2ccc(-c3ccncc3)cc2)ccc1O | 4.55%
CC(=O)[C@H]1CCC2C3CC=C4C[C@@H](OS(=O)(=O)O)CC[C@]4(C)C3CC[C@@]21C (stereo partly specified) | 20.7%
N[C@H](C(=O)O)[C@H]1C[C@@H]1C(=O)O | 5.06%
Nc1ncnc2c1ncn2C1CCCO1 (stereo unspecified) | -0.478%
CNCCNS(=O)(=O)c1cccc2cnccc12 | -2.58%
CSC(N)=NCCC[C@H](N)C(=O)O | -6.75%
CC(C)NC[C@H](O)COc1ccc(CC(N)=O)cc1 | -5.18%
CSc1nc(N)c2ncn([C@@H]3O[C@H](COP(=O)(O)OP(=O)(O)O)C(O)[C@H]3O)c2n1 (stereo partly specified) | -4.8%
